Records with an inconclusive call do not appear. Active and inactive are the calls of the source. Unless noted, the call rests on the fitted dose curve; in most records, active means well fitted curve in the direction sought with a large enough effect in the repeat runs; inconclusive means weak or mixed curves; inactive means no such curve, though single readings can be large; an effect the other way counts as inactive or inconclusive.
Key:
[1] = qHTS assay for small molecules that induce genotoxicity in human embryonic kidney cells expressing luciferase-tagged ATAD5 (AID 651632); further: nearly all actives have a fitted effect of over 15% in size
How it was run: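 Concentration-response screen for ATAD5 upregulation in HEK293T luciferase reporter cells; 16 hr treatment at 37C, then luminescence after 30 min with Amplite at room temperature.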

[2] = qHTS assay for small molecule agonists of the p53 signaling pathway - cell viability (AID 651633; calls by dose curve;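 further: p53RE-bla HCT reporter cells with a stable beta-lactamase p53 reporter; series mostly up to about 83 µM; nearly all actives have a fitted effect of over 30% in size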)
How it was run: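 p53RE-bla cells were treated with compound for 16 hours at 37 C. Cytotoxicity was then measured as CellTiter-Glo luminescence after 30 min at room temperature.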

[3] = qHTS assay for small molecules that induce genotoxicity in human embryonic kidney cells expressing luciferase-tagged ATAD5 - cell viability (AID 651634; calls by dose curve; further: nearly all actives have a fitted effect of over 25% in size)
How it was run: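 15.5 hr compound or vehicle exposure of HEK293T cells expressing luciferase-tagged ATAD5 at 37C; live-cell protease activity is read by fluorescence after 30 min of CellTiter-Fluor.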

[4] = qHTS assay for small molecule disruptors of the mitochondrial membrane potential - cell viability (AID 720634; calls by dose curve;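 further: human HepG2 liver cancer cells; series mostly up to about 83 µM; nearly all actives have a fitted effect of over 20% in size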)
How it was run: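 In this qHTS format, HepG2 cells plated overnight were pinned with compound, incubated 1 hr, and assayed for ATP luminescence with CellTiter-Glo after m-MPI dye addition.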

[5] = qHTS assay for small molecule disruptors of the mitochondrial membrane potential (AID 720635)
How it was run: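 HepG2 cells exposed to compound 1 hr at 37C, then Mito-MPS dye 30 min. Ratio read of aggregate (540/590 nm) versus monomer (490/535 nm) fluorescence.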

[6] = qHTS assay to test for compound auto fluorescence at 590 nm (red) in HepG2 cells (AID 720674)
How it was run: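 HepG2 cells, 2,000 per well in MEM with 10% FBS, attached overnight at 37 C, then got 23 nL compound or DMSO. After 1 hr at 37 C, 5% CO2, red fluorescence was read at 540/590 nm against Rose Bengal sodium as reference.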

[7] = qHTS assay to test for compound auto fluorescence at 535 nm (green) in HepG2 cells (AID 720675)
[8] = qHTS assay to test for compound auto fluorescence at 590 nm (red) in HEK293 cells (AID 720679)
How it was run: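 Red-channel autofluorescence (Ex/Em 540/590 nm; Rose Bengal sodium reference) was measured after overnight 37C, 5% CO2 exposure of attached HEK293 cells, 2,000 per well in medium with 10% dialyzed FBS.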

[9] = qHTS assay to test for compound auto fluorescence at 535 nm (green) in HEK293 cells (AID 720680)
[10] = qHTS assay to test for compound auto fluorescence at 460 nm (blue) in HEK293 cell free culture (AID 720681)
How it was run: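 Compounds were added to cell-free DMEM with 10% FBS and fluorescence read directly. The blue channel used 405 nm excitation and 460 nm emission, with triamterene as the reference fluorophore.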

[11] = qHTS assay to test for compound auto fluorescence at 535 nm (green) in HEK293 cell free culture (AID 720682)
How it was run: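 No cells present: wells hold DMEM supplemented with 10% FBS, into which compound or vehicle is pinned. Green emission is then recorded (485 nm excitation, 535 nm emission) and scaled to fluorescein.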

[12] = qHTS assay to test for compound auto fluorescence at 590 nm (red) in HEK293 cell free culture (AID 720683)
How it was run: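 Cell-free wells of DMEM with 10% FBS received compound, and intrinsic fluorescence was read at excitation/emission 540/590 nm. Values expressed as equivalence to Rose Bengal sodium.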

[13] = qHTS assay to test for compound auto fluorescence at 590 nm (red) in HepG2 cell free culture (AID 720684)
How it was run: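 Auto fluorescence equivalency versus Rose Bengal sodium, red channel Ex/Em 540/590 nm; compounds in cell-free MEM/10% FBS; DMSO vehicle control.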

[14] = qHTS assay to test for compound auto fluorescence at 460 nm (blue) in HepG2 cell free culture (AID 720685)
How it was run: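 Cell-free plates of MEM plus 10% FBS received 23 nL compound or DMSO vehicle; blue-channel (405/460 nm) intensity scored against triamterene as reference fluorophore.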

[15] = qHTS assay to test for compound auto fluorescence at 535 nm (green) in HepG2 cell free culture (AID 720686)
[16] = qHTS assay to test for compound auto fluorescence at 460 nm (blue) in HepG2 cells (AID 720687)
How it was run: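 HepG2 cells in MEM with 10% FBS, attached overnight at 37 C, were exposed to compound or DMSO for 1 hr at 37 C, 5% CO2. Blue fluorescence was read at 405/460 nm, with triamterene as reference fluorophore.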

[17] = target: Glucocorticoid receptor (Homo sapiens) (UniProt P04150); assay: qHTS assay to identify small molecule agonists of the glucocorticoid receptor (GR) signaling pathway (AID 720691; active means well fitted activation curve with a large enough effect in the signal ratio in the repeat runs, not every such curve was filed as active; the % refers to the signal ratio)
Glucocorticoid receptor (Homo sapiens), sequence (P04150 whole entry, looked up): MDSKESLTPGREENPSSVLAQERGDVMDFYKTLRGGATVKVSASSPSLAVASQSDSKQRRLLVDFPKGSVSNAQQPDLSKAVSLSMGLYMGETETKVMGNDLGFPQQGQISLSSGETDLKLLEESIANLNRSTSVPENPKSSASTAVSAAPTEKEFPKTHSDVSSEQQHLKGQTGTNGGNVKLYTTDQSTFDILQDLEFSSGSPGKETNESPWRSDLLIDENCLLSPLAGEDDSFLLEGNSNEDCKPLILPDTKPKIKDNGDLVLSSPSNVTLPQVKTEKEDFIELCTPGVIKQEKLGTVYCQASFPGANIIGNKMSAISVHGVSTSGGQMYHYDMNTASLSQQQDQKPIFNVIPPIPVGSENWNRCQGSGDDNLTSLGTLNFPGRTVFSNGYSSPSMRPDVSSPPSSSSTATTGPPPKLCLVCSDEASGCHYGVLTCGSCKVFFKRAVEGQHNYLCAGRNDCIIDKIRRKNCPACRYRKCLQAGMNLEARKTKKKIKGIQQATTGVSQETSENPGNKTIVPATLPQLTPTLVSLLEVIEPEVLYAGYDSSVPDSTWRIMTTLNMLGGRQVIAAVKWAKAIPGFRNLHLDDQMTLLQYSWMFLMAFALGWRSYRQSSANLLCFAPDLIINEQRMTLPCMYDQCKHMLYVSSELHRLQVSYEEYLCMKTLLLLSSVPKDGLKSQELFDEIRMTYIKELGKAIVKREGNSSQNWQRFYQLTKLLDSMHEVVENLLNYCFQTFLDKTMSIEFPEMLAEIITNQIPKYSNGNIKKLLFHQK
How it was run: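 Measures GR pathway activation through a GRE-beta-lactamase reporter stably integrated in HeLa cells, with 18 h compound treatment at 37 C and fluorescence detection using a FRET substrate.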

[18] = qHTS assay to test for compound auto fluorescence at 460 nm (blue) in HEK293 cells (AID 720678)
How it was run: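 Blue-channel (Ex/Em 405/460 nm) intensity measured in HEK293 cultures after overnight compound exposure at 37C; signal expressed relative to triamterene. Cells plated 2,000 per well in 10% dialyzed FBS medium and allowed 4-5 hr to attach.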

[19] = target: Glucocorticoid receptor (Homo sapiens) (UniProt P04150); assay: qHTS assay to identify small molecule antagonists of the glucocorticoid receptor (GR) signaling pathway (AID 720692; active means well fitted inhibition curve with a large enough effect in the signal ratio in the repeat runs, not every such curve was filed as active; the % refers to the signal ratio)
How it was run: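 Tox21 10K library screened in concentration-response for blockade of dexamethasone (5 nM final)-induced GRE-bla reporter activity in HeLa cells; 18 h treatment, fluorescence read.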

Measured: Potency

COc1cc(OC)nc(NC(=O)NS(=O)(=O)c2ncccc2C(=O)N(C)C)n1
inactive: [1] | [2] | [3] | [4] | [5] | [6] | [7] | [8] | [9] | [10] | [11] | [12] | [13] | [14] | [15] | [16] | [17]

CC(C)CC#N
inactive: [1] | [2] | [3] | [4] | [5] | [6] | [7] | [18] | [8] | [9] | [10] | [11] | [12] | [13] | [14] | [15] | [16] | [17] | [19]

CC(C)COP(=O)(OCC(C)C)OCC(C)C
inactive: [1] | [2] | [3] | [4] | [6] | [7] | [18] | [8] | [9] | [10] | [11] | [12] | [13] | [14] | [15] | [16] | [17] | [19]

CCC/C(=N\OCC)C1=C(O)CC(CC(C)SCC)CC1=O (stereo unspecified)
inactive: [1] | [2] | [3] | [5] | [6] | [7] | [18] | [8] | [10] | [12] | [13] | [14] | [15] | [16] | [17]

CCC#N
inactive: [1] | [2] | [6] | [7] | [18] | [8] | [9] | [10] | [12] | [13] | [16] | [17] | [19]

CCCCOC(=O)c1ccccc1C(=O)O
inactive: [1] | [2] | [4] | [6] | [7] | [18] | [8] | [9] | [10] | [11] | [12] | [13] | [14] | [15] | [16]

N#CC(O)c1ccccc1 (stereo unspecified)
inactive: [1] | [2] | [4] | [5] | [6] | [7] | [18] | [8] | [10] | [11] | [12] | [13] | [14] | [15] | [16] | [17] | [19]

CC(Oc1ccc(Oc2ncc(C(F)(F)F)cc2Cl)cc1)C(=O)O (stereo unspecified)
inactive: [1] | [2] | [3] | [6] | [7] | [8] | [9] | [10] | [11] | [12] | [13] | [14] | [15] | [16] | [17]

O=C(Cc1ccccc1)OCc1ccccc1
inactive: [1] | [2] | [4] | [6] | [7] | [18] | [8] | [9] | [10] | [11] | [12] | [13] | [14] | [16] | [17] | [19]

CCCCOC(=O)[C@@H](C)Oc1ccc(Oc2ccc(C#N)cc2F)cc1
inactive: [1] | [2] | [3] | [6] | [7] | [18] | [8] | [9] | [10] | [12] | [13] | [15] | [16] | [17]

O=C(Nc1ccccc1)c1ccccc1I
inactive: [1] | [2] | [3] | [6] | [7] | [18] | [8] | [10] | [11] | [12] | [13] | [14] | [15] | [16] | [17] | [19]

C=C(C)[C@@H]1CC=C(C=O)CC1
inactive: [1] | [2] | [4] | [6] | [7] | [8] | [10] | [11] | [12] | [13] | [16]

C#C[C@]1(O)C=C[C@H]2[C@@H]3CCC4=CC(=O)CC[C@@H]4[C@H]3CC[C@@]21CC
inactive: [1] | [2] | [3] | [6] | [7] | [18] | [8] | [9] | [10] | [11] | [12] | [13] | [14] | [15] | [16] | [17]

NC(=S)C(N)=S
inactive: [1] | [2] | [3] | [5] | [6] | [7] | [8] | [9] | [10] | [11] | [12] | [13] | [14] | [16]

CCOc1nc(C(Cl)(Cl)Cl)ns1
inactive: [1] | [2] | [3] | [6] | [7] | [18] | [8] | [9] | [10] | [11] | [12] | [13] | [14] | [16]

CCCSC(=O)Cl
inactive: [1] | [2] | [4] | [5] | [6] | [7] | [18] | [8] | [9] | [10] | [11] | [12] | [13] | [14] | [15] | [16] | [17]

NC(=O)O
inactive: [1] | [3] | [4] | [5] | [6] | [7] | [18] | [8] | [9] | [10] | [11] | [12] | [13] | [14] | [15] | [16]

BrCCCCCCBr
inactive: [1] | [3] | [4] | [5] | [6] | [7] | [18] | [8] | [9] | [10] | [11] | [12] | [13] | [14] | [15] | [16] | [17] | [19]
